Measured values as given in PubChem BioAssay (NCI).
Compounds without any hit were thinned out: in the full panel of roughly 83,000, 20% have a hit.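 Step 1: grow cells in 96-well plates. Step 2: add test compound at a single concentration. Step 3: incubate 48 h. Step 4: record percent growth.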 Calls of active or inactive are those of the source. How the source made its calls: active means growth percent below 10; inactive means the rest.

Key:
Assay in all cases: NCI-60 one-dose screen, 48 h (100 = growth as untreated, 0 = no growth, -100 = all killed)
[1] = test system: NCI-H23 lung; settings: 10 µM unless noted
[2] = test system: NCI-H226 lung; settings: 10 µM unless noted
[3] = test system: NCI-H322M lung; settings: 10 µM unless noted
[4] = test system: HOP-62 NSCLC; settings: 10 µM unless noted
[5] = test system: NCI-H460 lung; settings: 10 µM unless noted
[6] = test system: HOP-92 NSCLC; settings: 10 µM
[7] = test system: NCI-H522 lung; settings: 10 µM unless noted
[8] = test system: A549/ATCC NSCLC; settings: 10 µM unless noted
[9] = test system: 786-0 renal; settings: 10 µM unless noted
[10] = test system: COLO 205 colon; settings: 10 µM unless noted

Measured: growth

O=C(Nc1cccc(C(F)(F)F)c1)c1cc(-c2ccc(F)cc2F)ccc1O
inactive: [4] 12.8% | [9] 14.9% | [10] 75.5%
active: [1] -4.34% | [2] 9.06% | [3] 4.46% | [5] 2.67% | [6] -26.2% | [7] -4.56% | [8] 7.54%

CC(C)C[C@@H]1N[C@@]2(C(=O)Nc3ccccc32)[C@@H](c2ccc(F)cc2)[C@@H]1C(=O)c1ccc(O)cc1
inactive: [1] 91.6% | [2] 92.7% | [3] 99.1% | [4] 88.9% | [5] 101% | [6] 74.3% | [7] 79.6% | [8] 85.1% | [9] 93.2% | [10] 110%

COc1ccc([C@H]2c3[nH]c4ccccc4c3C[C@H]3C(=O)N(C4CCN(Cc5c(Cl)cccc5Cl)CC4)CC(=O)N23)c(OC)c1
inactive: [1] 98% | [2] 92.9% | [3] 94.5% | [4] 93.2% | [5] 99.1% | [6] 79.4% | [7] 87.2% | [8] 91.1% | [9] 101% | [10] 109%

COc1ccccc1NCc1cccn1Cc1ccc(F)cc1
inactive: [1] 96.6% | [2] 90.4% | [3] 92.5% | [4] 92% | [5] 103% | [6] 81.5% | [7] 79.5% | [8] 101% | [9] 92.8% | [10] 110%

NC(N)=Nc1ccc(Oc2cccc(NC(N)=Nc3ccc(Cl)c(C(F)(F)F)c3)c2)cc1
inactive: [1] 60.2% | [2] 73% | [3] 64.6% | [4] 60.4% | [5] 26.8% | [6] 19.2% | [7] 39.6% | [8] 47.1% | [9] 81% | [10] 24.3%

Cc1nc(-c2ccccc2O)ccc1C(=O)N=Nc1c(O)[nH]c2ccc(Br)cc12
inactive: [1] 96.2% | [2] 81.4% | [3] 99.5% | [4] 84.3% | [5] 99.8% | [6] 62.1% | [7] 97% | [8] 103% | [9] 102% | [10] 105%

Fc1ccc(-c2cc3nc(C(Cl)Cl)nc(-c4ccco4)n3n2)cc1
inactive: [1] 37.3% | [2] 93.2% | [7] 89.9% | [9] 33.2%
active: [3] -22.3% | [4] -18.8% | [5] -17.3% | [6] -15.1% | [8] -20.1% | [10] -45.4%

NC(N)=Nc1ccc(Oc2ccc(Nc3ccc(Cl)c(C(F)(F)F)c3)cc2)cc1
inactive: [1] 11.8% | [2] 48.9% | [3] 68.5% | [4] 76.4% | [6] 34.1% | [7] 18.2% | [8] 31.1% | [9] 34.6% | [10] 20%
active: [5] -0.702%

O=C(NCCn1ccnc1)c1ccc(-c2nc3ccc4[nH]ncc4c3c3c2CCCC3)cc1
inactive: [1] 71% | [2] 69.7% | [3] 83.8% | [4] 55.4% | [5] 59.9% | [6] 46.9% | [8] 97.3% | [9] 75.6% | [10] 56.1%
active: [7] 3.21%

Clc1cccc(/C=N/Nc2nc(N/N=C/c3cccc(Cl)c3Cl)nc(N3CCCCC3)n2)c1Cl
inactive: [1] 99.7% | [2] 97.5% | [3] 90% | [4] 98.2% | [5] 33.8% | [6] 86.2% | [7] 76.6% | [8] 55.6% | [9] 102% | [10] 90.3%

O=S(=O)(NCCNc1nccc(-n2cnc3ccccc32)n1)c1ccc(C(F)(F)F)cc1
inactive: [1] 54.5% | [2] 62.7% | [3] 85.3% | [4] 66.1% | [5] 57.8% | [6] 54.9% | [7] 38.2% | [8] 55.4% | [9] 69.6% | [10] 64.9%

COc1ccc(Cn2cc3c(c2-c2cc(OC)c(OC)c(OC)c2)CCc2c(CN4CCCC4)noc2-3)cc1
inactive: [2] 61.7% | [3] 51.8% | [4] 33.8% | [6] 75.5% | [7] 28.2% | [8] 25.8% | [9] 47.9%
active: [1] 7.29% | [5] 9.59% | [10] 8.39%

CCOC(=O)c1c(NC(=O)c2ccccc2C(F)(F)F)sc2c1CCC(=O)C2
active: [7] 5.03%
inactive: [1] 23.3% | [2] 60.8% | [3] 113% | [4] 64.8% | [5] 33.3% | [6] 40.1% | [8] 97.5% | [9] 104% | [10] 56.7%
